Assay outcomes deposited in PubChem BioAssay by The Scripps Research Institute Molecular Screening Center.
ssDAF-12 act: S. stercoralis DAF-12 nuclear receptor activators, primary screen, cell-based, luminescence, HEK293, GRIP1 co-expression, lit1-tk-luc; AID 652126, 2013; Nuclear hormone receptor DAF-12 (Strongyloides stercoralis); 370,000 compounds, 1% hits; HEK293 ssDAF-12/GRIP1 lit1-tk-luc reporter; % of 3 µM dafachronic acid response; activation, % at 6.8 µM;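 active = activation above the mean over all tested compounds plus 3 SD, cut at about 0.9% in these data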
DAX1 inh-1: DAX1 (NR0B1) inhibitors, primary screen, cell-based, HEK293, Gal4-DAX1, luciferase luminescence; inhibition, % at 6.75 µM; Nuclear receptor subfamily 0 group B member 1 (Homo sapiens), P51843; 340,000 compounds, 0.99% hits; HEK293 Gal4-DAX1 luciferase reporter;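 active = inhibition above the mean over all tested compounds plus 3 SD, cut at about 4.2% in these data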;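 note: inhibition shows as a rise in luminescence from relieved DAX1 repression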
Target sequence (P51843 207-470 limits assumed): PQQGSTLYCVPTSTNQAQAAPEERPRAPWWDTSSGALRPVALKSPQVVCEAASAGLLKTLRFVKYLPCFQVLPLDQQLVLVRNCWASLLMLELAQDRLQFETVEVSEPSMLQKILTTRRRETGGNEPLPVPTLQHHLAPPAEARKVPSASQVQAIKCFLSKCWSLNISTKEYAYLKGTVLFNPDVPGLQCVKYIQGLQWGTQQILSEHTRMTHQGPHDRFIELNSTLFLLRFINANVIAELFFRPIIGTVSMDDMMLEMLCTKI
hcDAF12 agonist: H. contortus DAF-12 nuclear receptor activators, primary screen, cell-based, luminescence, HEK293, lit1-tk-luc reporter | HEK293 hcDAF-12 lit1-tk-luc reporter; 0% DMSO, 100% Δ7-dafachronic acid | activation, % at 6.8 µM | 370,000 compounds, 1.4% hits;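 active = activation above the mean of all tested compounds plus 3 SD, cut at about 5.5% in these data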
hgDAF-12 ag: H. glycines DAF-12 receptor agonists, primary screen, cell-based, luminescence, HEK293, GAL4 fusion, UAS-luciferase. Nuclear hormone receptor DAF-12 (Heterodera glycines), GAL4 fusion. HEK293 GAL4-hgDAF12 UAS-luciferase reporter, agonist luminescence; normalized to butyrate control. activation, % at 6.8 µM. 370,000 compounds, 1.8% hits;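 active = activation above a cutoff set at the mean of all screened compounds plus 3 SD, cut at about 10% in these data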
DAX1 inh-2: DAX1 (NR0B1) inhibitors on StAR promoter, primary screen, cell-based, luminescence, SF-1 (NR5A1), full-length DAX-1. AID 652010, 2013. HEK293T StAR-luciferase reporter, SF-1/DAX-1 repression relief. 370,000 compounds, 1.1% hits. inhibition, % at 6.8 µM;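 active = inhibition above the mean over all tested compounds plus 3 SD, cut at about 3.6% in these data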;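 note: higher inhibition means more luminescence from relief of DAX-1 repression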
Numbers stand for hits; 0 = inactive; - = no result given. An excerpt weighted towards active compounds, which were near 4.1% of everything screened.

SMILES	ssDAF-12 act	DAX1 inh-1	hcDAF12 agonist	hgDAF-12 ag	DAX1 inh-2
COc1cccc(-c2nnc(-c3ccco3)o2)c1	0	0	0	12	0
O=C1CC(c2ccccc2)=NO1	0	0	0	0	0
N/C(=N\OC(=O)CCC1CCCC1)c1ccccn1	0	0	0	0	4.2
COc1ccc(C(=O)NC2=NCCS2)cc1	0	0	0	12	0
O=C(c1ccccc1)c1ccc2nc[nH]c2c1	0	0	6.3	0	0
CCN(CC)S(=O)(=O)c1ccc(-c2nnc(SCC(=O)Nc3cc(OC)cc(OC)c3)o2)cc1	0	0	0	11	0
COc1ccc(CNC(=O)C2CCNCC2)cc1	0	0	0	0	0
Cc1cc(C)nc(NC(=O)/C=C/c2ccccc2Cl)n1	0	0	0	0	0
COc1ccc(CCNC(=S)N2CCN(S(=O)(=O)c3ccccc3F)CC2)cc1	0	0	0	0	0
O=c1oc2ccccc2n1Cc1cccc(Cl)c1	0	6.4	0	0	0
CC(OC(=O)C1CC(=O)N(Cc2ccco2)C1)C(=O)Nc1cccc(C#N)c1 (stereo unspecified)	0	0	0	0	0
O=S(=O)([N-]c1nc2ccccc2nc1-[n+]1ccccc1)c1ccccc1	0	0	0	0	0
COC(=O)C1=C(C)N(Cc2ccc(Br)cc2)C(=S)NC1c1ccc(OC)cc1 (stereo unspecified)	0	-	0	0	0
COc1cccc(-c2cc(C(=O)Nc3cccc(O)c3)no2)c1	0	0	0	11	0
O=C(Cc1ccccn1)c1ccccc1	0	0	0	0	0
Cc1cccc(N2CCN(C(=S)c3ccc(-c4ccccc4[N+](=O)[O-])o3)CC2)c1	0	0	0	0	0
COc1ccc(C(=O)NNC(=O)CSc2ccccc2)cc1	0	4.5	0	0	0
COc1cccc(OCc2cc(C(=O)N3CCNC(=O)C3Cc3ccccc3)no2)c1 (stereo unspecified)	0	0	0	0	4.2
COc1ccc(Cn2c(C)c(CC(=O)Nc3ccc(Oc4cccnc4)c(C)c3)c3ccccc32)cc1	0	-	0	0	0
CCn1c(SCC(=O)Nc2ccc(F)cc2)nnc1C1CC1	0	0	0	0	0
Cc1ccccc1-c1nnc(SCc2ccccc2F)o1	0	4.3	6.4	13	3.9
CCN(C(=O)Cc1c(C(=O)O)[nH]c2ccccc12)c1cc(OC)ccc1OC	0	4.8	0	0	0
O=C(c1ccccc1)c1ccc2ccccc2c1	0	5.3	0	0	0
Cc1cccnc1NC(=S)Nc1ccc(Cl)c(Cl)c1	0	0	0	0	0
Clc1ccc(-n2c(SCc3cccc4ccccc34)nnc2-c2cccnc2)cc1	0	-	0	0	0
SMILES	ssDAF-12 act	DAX1 inh-1	hcDAF12 agonist	hgDAF-12 ag	DAX1 inh-2
CC(CNC(=O)COC(=O)c1cccnc1Cl)c1ccccc1 (stereo unspecified)	1.2	0	0	0	0
Cc1ccccc1NC(=O)CN1C(=O)N/C(=C\c2ccccc2OCc2ccc(C(=O)O)cc2)C1=O	0	0	0	0	0
O=C(CNC(=O)c1ccc(Br)o1)NCC1CCCCC1	0	0	0	0	0
Cc1cccc(C)c1NC(=O)C(c1ccccc1)n1c(=O)c(-c2cc3ccccc3[nH]2)nc2ccccc21 (stereo unspecified)	0	-	0	0	0
Cc1cc(NC(=O)CSc2nc3c(sc4ccccc43)c(=O)n2CCCN2CCOCC2)n[nH]1	0	0	0	11	0
O=C(CC1SC(=Nc2ccccc2)N(CCc2ccccn2)C1=O)Nc1ccc(F)cc1 (stereo unspecified)	0	0	6.2	0	0
O=C(NC1CCCC1)C1(C(=O)C2CC2)CC(c2ccccc2C(F)(F)F)=NO1 (stereo unspecified)	0	-	0	0	0
O=C(NCC(=O)N1CCOCC1)c1ccc(Br)o1	0	0	0	0	3.7
O=C(Nc1cccc(Cl)c1)O[C@@H]1CC[C@@]23CCCN2C(=O)CCC[C@H]3C1	0	-	0	0	-
CC(C)(C)OC(=O)COc1ccc(/C=N/NC(=O)CN2CCCCC2)cc1	0	0	0	13	0
Cc1ccc(/C=C/C(=O)Nc2ccncc2)o1	0	0	0	0	0
COc1ccc(CNC(=O)CC2C[C@H](C(=O)N3CCOCC3)[C@@]3(CCC4CCCC4)c4[nH]c5ccccc5c4CCN3C2=O)cc1OC (stereo partly specified)	0	0	0	0	0
CCc1ccc(OC2(C)CCN(Cc3ccc4c(c3)OCCO4)C2)cc1 (stereo unspecified)	0	-	0	0	0
O=C1C2C3C=CC(C3=C3CCCCC3)C2C(=O)N1c1ccccc1 (stereo unspecified)	0	0	0	0	0
Cc1ccc(NC(=O)CC(NC(=O)c2ccccc2Cl)c2ccccc2)nc1 (stereo unspecified)	0	0	0	0	0
CCc1noc(C)c1C(=O)NNC(=O)c1nn(CC)c(=O)c2ccccc12	0	5.2	0	0	0
O=C(O)CCc1ccc(-c2cccs2)n1NC(=O)c1ccc(O)cc1	0	0	0	0	0
Cc1cc(C)nc(/N=C(\N)N2CCc3ccccc32)n1	0	0	0	11.1	0
O=C(Nc1ccc(Br)cc1F)c1ccc2nsnc2c1	0	0	0	0	0
CCOC(=O)c1ccc(NC(=O)CSc2nnc(-c3cccc(C)c3)n2C)cc1	0	-	0	0	0
Cc1cccc(C)c1NC(=O)C(c1ccncc1)n1c(=O)c(-c2cc3ccccc3[nH]2)nc2ccccc21 (stereo unspecified)	1.0	-	6.4	11	0
O=C(NC(=S)NC1CCCC1)c1ccccc1	0	0	0	12.8	3.9
CCCn1c2ccccc2c2cnn(CC(=O)NCCCOC)c(=O)c21	0	0	0	0	0
O=C(Nc1ccccc1F)c1ccc2ncsc2c1	0	0	0	13	0
COc1cc(-n2c(=O)c3ccccc3n(CC(=O)c3ccc(Br)cc3)c2=O)cc(OC)c1OC	0	5.4	0	0	0
SMILES	ssDAF-12 act	DAX1 inh-1	hcDAF12 agonist	hgDAF-12 ag	DAX1 inh-2
COc1cc(C(=O)Nc2ccc(S(=O)(=O)N3CCOCC3)cc2)c([N+](=O)[O-])cc1OC	0	0	0	0	0
CCc1nc(C)ccc1OCC(=O)N1CCc2c([nH]c3ccccc23)C1c1ccccn1 (stereo unspecified)	0	0	0	0	0
CN=CC1=C(O)c2ccccc2C1=O	0	0	0	0	0
CCCc1cc(=O)[nH]c(SCc2nc3ccccc3s2)n1	0	0	6.0	0	0
Fc1ccc(-c2nnc(Cc3ccc(Cl)cc3)o2)cc1	0	0	0	12	0
COc1ccc(C(C(=O)N(C)C2CCCC2)N(Cc2ccc(F)cc2)C(=O)c2csc(N3CCOCC3)n2)cc1OC (stereo unspecified)	0	-	0	0	0
CCc1ccc(OCC(=O)O/N=C(\N)c2ccccn2)cc1	0	-	0	11	0
